In PMC11062922 (Nature Chemical Biology, 2023) one finds potency estimated from few doses data, which are given here for 19 compounds.

Set-up in all cases: species or system human, MV4-11 + K-562 + COLO205 + SK-N-BE2 + OVCAR-8
One test has as its system CDK4. To be noted: read-out: apparent Kd, compound concentrations: 100 nM and 1000 nM (sheet 'Samples'), n = 1.
The test system of the next test is MDN1. To be noted: read-out: apparent Kd, n = 1.
A further test deals with PLK1. The settings on record: read-out: apparent Kd, compound concentrations: 100 nM and 1000 nM (sheet 'Samples'), n = 1.
For a further test, the system named is MAP3K1. The settings on record: read-out: apparent Kd, n = 1.
The subject of another test is MAP3K6. To be noted: read-out: apparent Kd, compound concentrations: 100 nM and 1000 nM (sheet 'Samples'), n = 1.
A further test deals with PIM3. The settings on record: read-out: apparent Kd, compound concentrations: 100 nM and 1000 nM (sheet 'Samples'), n = 1.
Another test deals with PIK3CB. The settings on record: read-out: apparent Kd, compound concentrations: 100 nM and 1000 nM (sheet 'Samples'), n = 1.
The test system of another test is RIPK3. The settings on record: read-out: apparent Kd; compound concentrations: 100 nM and 1000 nM (sheet 'Samples'), CATDS: 1.26623913156397E-2; n = 1.
Another test relates to CDK12. To be noted: read-out: apparent Kd, compound concentrations: 100 nM and 1000 nM (sheet 'Samples'), n = 1.
The subject of a further test is ADRBK1. The settings on record: read-out: apparent Kd, n = 1.
The next test concerns CAMK2B. To be noted: read-out: apparent Kd, compound concentrations: 100 nM and 1000 nM (sheet 'Samples'), n = 1.
The next test has as its system CAMK2G. To be noted: read-out: apparent Kd; compound concentrations: 100 nM and 1000 nM (sheet 'Samples'), CATDS: 2.3496297830239501E-2; n = 1.
The next test deals with NEK1. To be noted: read-out: apparent Kd; compound concentrations:100 nM and 1000 nM (sheet 'Samples'); n = 1.
The test system of a further test is PRKCZ. To be noted: read-out: apparent Kd; compound concentrations:100 nM and 1000 nM (sheet 'Samples'); n = 1.
The subject of a further test is ERN2. To be noted: read-out: apparent Kd; compound concentrations:100 nM and 1000 nM (sheet 'Samples'); n = 1.
The next test deals with PI4KB. The settings on record: read-out: apparent Kd; compound concentrations: 100 nM and 1000 nM (sheet 'Samples'), CATDS: 7.0031928225578105E-2; n = 1.
Setting [1] is: compound concentrations:100 nM and 1000 nM (sheet 'Samples').

Where two headings read alike, the source gives them in different places.

With `Cl.Cl.NC(CNC(=O)c1cc(Br)c(-c2ccnc3[nH]ccc23)s1)c1ccccc1.NC(CNC(=O)c1cc(Br)c(-c2ccnc3[nH]ccc23)s1)c1ccccc1` (stereo not drawn) [GSK1322949A], the potency estimated from few doses in the test on CDK4 (CATDS: 3.2269694765046902E-2) was 1.03 µM; in the test on MDN1 (compound concentrations: 100 nM and 1000 nM (sheet 'Samples'), CATDS: 2.3593450099353701E-2), 2.3 µM; in the test on PLK1 (CATDS: 2.70929722302506E-2), 1.55 µM. In the case of `CNCc1ccc(-c2cc(-c3nc(-c4ccc(S(=O)(=O)C(C)C)cc4)cnc3N)on2)cc1` [VE-822], the potency estimated from few doses in the test with MAP3K1 (setting [1]) was 1.26 µM. Regarding `FC(F)(F)c1ccc(-c2ncn(CCCN3CCOCC3)c2-c2ccncc2)cc1` [SB-217780], the potency estimated from few doses in the test with MAP3K6 (CATDS: 0.20378278704682301) is 1.72 µM. With `COc1cc(Nc2nccc(N3CCC(NC(=O)c4cccc(NC(C)=O)c4)C3)n2)cc(OC)c1OC` (stereo not drawn) [GSK1379754A], in the test with PIM3 (CATDS: 9.0008616948043199E-2), the potency estimated from few doses is 1.47 µM. Consider `O=C(O)C(F)(F)F.O=c1[nH]ccc2nc(N[C@@H]3CCNC3)nc(Nc3ccc4c(c3)S(=O)(=O)CC4)c12` [GSK2181306A], for which the potency estimated from few doses with PIM3 (CATDS: 5.1317659487183503E-2) is 0.0364 µM. `CCn1c(-c2cccnc2O)nc2cnccc21` [SB-736715]: the figures for the potency estimated from few doses with PIK3CB (CATDS: 1.6268370150171501E-2), in the test with PIM3 (CATDS: 1.44947330035029E-2) and in the test on RIPK3 were 1.1 µM, 1.39 µM and 1.9 µM, respectively. On to `O=C(O)C(F)(F)F.O=C(O)C(F)(F)F.O=c1[nH]ccc2nc(N[C@@H]3CCCNC3)nc(Nc3ccc(S(=O)(=O)N4CCOCC4)cc3)c12.O=c1[nH]ccc2nc(N[C@@H]3CCCNC3)nc(Nc3ccc(S(=O)(=O)N4CCOCC4)cc3)c12` [GSK2177277A], for which the potency estimated from few doses in the test on CDK4 (CATDS: 6.3800508588872503E-3) was 1.6 µM. Regarding `CCN(CC)Cc1ccc(Nc2nccc(-c3cnn4ncccc34)n2)cc1` [GW780056X], the potency estimated from few doses is 0.899 µM in the test with CDK12 (CATDS: 2.2557982772038999E-2) and 1.42 µM with CDK4 (CATDS: 1.9618421656054302E-2).

As for `COc1ccc(-c2cc3c(N)ncnc3o2)cc1` [GW642138X], the potency estimated from few doses in the test on ADRBK1 (compound concentrations: 100 nM and 1000 nM (sheet 'Samples'), CATDS: 0.10043155858125399) was 1.82 µM.

`COc1cc[nH]c1/C=C1\C(=O)Nc2ccc(F)c(C#CC3(O)CCNCC3)c21.Cl` [RO0282986-001]: the potency estimated from few doses in the test on CAMK2B (CATDS: 2.6528417916085501E-2) was 0.123 µM; with CAMK2G, 0.154 µM. For `CC(C)Oc1ccc2c(-c3ccnc(Nc4ccc(N5CCN(C)CC5)cc4)n3)cnn2n1` [GW696155X], in the test with NEK1, the potency estimated from few doses was 1.13 µM.

As for `CC(C)Nc1cc(-c2ccc3c(N)n[nH]c3c2)nc(N)n1` [GSK2221681A], in the test on PRKCZ, the potency estimated from few doses was 1.52 µM. Turning to `Cc1ccccc1C1=C(c2cn(C)c3ccccc23)C(=O)NC1=O` [RO0317612-000], in the test with CAMK2B (CATDS: 0.21692870054448801), the potency estimated from few doses is 0.479 µM. In the case of `Nc1nc(-c2ccc3c(N)n[nH]c3c2)cc(N2CCCC(NC(=O)c3ccccc3)C2)n1` (stereo not drawn) [GSK2286775B], the potency estimated from few doses with ADRBK1 (setting [1]) is 2.05 µM; in the test on ERN2 it was 1.58 µM; in the test with MDN1 (setting [1]) it was 1.29 µM.

Regarding `CCn1c(-c2nonc2N)nc2cncc(Br)c21` [SB-738004], the potency estimated from few doses in the test on PRKCZ is 0.544 µM. Consider `CC(C)N1CC(=O)N(C)c2cnc(Nc3cccc(S(=O)(=O)CCN4CCOCC4)c3)nc21` [BI00009348], for which the potency estimated from few doses was 1.56 µM in the test on MAP3K1 (compound concentrations: 100 nM and 1000 nM (sheet 'Samples'), CATDS: 5.2672429134220697E-2); 0.698 µM with MAP3K6 (CATDS: 7.2828700738199706E-2). For `Nc1nccc(-c2ccc3c(N)n[nH]c3c2)n1` [GSK1034945A], in the test with PRKCZ, the potency estimated from few doses was 1.83 µM. For `NS(=O)(=O)c1ccc(NC=C2C(=O)Nc3ccc4ncsc4c32)cc1` [GW589933X], in the test on CDK12 (CATDS: 1.98005897918999E-2), the potency estimated from few doses is 1.01 µM.

As to `CCC(CC)(CC)n1cnc2c(N)ncnc21` [SKF-97620], the potency estimated from few doses was 0.17 µM with PI4KB, 0.337 µM with PIK3CB (CATDS: 4.8769305637968503E-2) and 2.3 µM in the test on PLK1 (CATDS: 2.3248772158463601E-2).
